Broadly, the AC50 is the midpoint of the concentration-response curve, whichever way the signal moves.

“And” between values parts separate entries of the source, which are not always exact repeats. Equal entries are not always repeated. Inconclusive results are not listed. Some structures have more than one record in an assay (separate samples or runs), and their calls can disagree. The source made the active and inactive calls. How the source made its calls, unless noted: active means hit-call score of the fitted dose curve at least 0.9, where 1 is the maximum; inconclusive means response in the unintended direction; inactive means score below 0.9.

The target in assay [1] is bovine Gamma-Aminobutyric Acid Type A Receptor BDZ, alpha 1 site (GABARa1), GABRA1 (gene 780973) (UniProt P08219). In words: NVS_LGIC_bGABARa1: NovaScreen (NVS) Ligand-Gated Ion Channel Assay for bovine Gamma-Aminobutyric Acid Type A Receptor BDZ, alpha 1 site (GABARa1) (AID 2283321). The gist of the method:
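Radioligand competition binding on bovine cortical membranes, 0.75 h, filter-based scintillation counting. Primary single concentration 25 uM in duplicate; actives rerun in concentration-response to 50 uM max. Loss of signal fitted versus DMSO.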

Assay [2] has as its target bovine Gamma-Aminobutyric Acid Type A Receptor Agonist (GABAR Agonist), GABRA1 (gene 780973) (UniProt P08219). In words: NVS_LGIC_bGABAR_Agonist: NovaScreen (NVS) Ligand-Gated Ion Channel Assay for bovine Gamma-Aminobutyric Acid Type A Receptor Agonist (GABAR Agonist) (AID 2283338). The gist of the method:
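Radioligand binding to bovine cerebellar membranes in agonist format, read by filter-based scintillation counting after 1 h. Primary screen in duplicate at 25 uM, with actives followed in concentration series. Gain of signal versus DMSO.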

In assay [3] the target is human Peripheral-type Benzodiazepine Receptor (PBR), TSPO (gene 706) (UniProt P30536). As to the kind of experiment: NVS_MP_hPBR: NovaScreen (NVS) Membrane Protein Assay for human Peripheral-type Benzodiazepine Receptor (PBR) (AID 2283331).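 Further: hits reduce radioligand binding relative to DMSO baseline.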 The method, boiled down:
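Radioligand displacement on human colonic cell membranes, 1 h incubation; bound radioactivity by filtration and scintillation counting. Primary screen in duplicate at 25 uM single concentration, actives followed up in concentration series; loss of binding versus DMSO.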

Assay [4] concerns the target rat Peripheral-type Benzodiazepine Receptor (PBR), Tspo (gene 24230) (UniProt P16257). In words: NVS_MP_rPBR: NovaScreen (NVS) Membrane Protein Assay for rat Peripheral-type Benzodiazepine Receptor (PBR) (AID 2283335). The method, boiled down: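 Rat kidney membranes; radioligand binding with displacement, filter-based scintillation counting, 1 h incubation. Primary screen in duplicate at 25 uM, actives followed in concentration series; loss of binding vs DMSO.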

Assay [5] concerns the target bovine Gamma-Aminobutyric Acid Type A Receptor BDZ, alpha 5 site (GABARa5), GABRA5 (gene 523515) (UniProt Q08E50). As to the kind of experiment: NVS_LGIC_bGABARa5: NovaScreen (NVS) Ligand-Gated Ion Channel Assay for bovine Gamma-Aminobutyric Acid Type A Receptor BDZ, alpha 5 site (GABARa5) (AID 2283323). The method, boiled down:
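Radioligand competitive displacement binding on bovine hippocampal membranes, read 1 hr after dosing by filter-based scintillation counting. Primary screen at 25 uM in duplicate; actives (e.g. ≥30% inhibition) then run in concentration-response up to 50 uM.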

Assay [6] concerns the target rat Opioid Receptor, Non-selective Binding, Oprm1 (gene 25601) (UniProt P33535). As to the kind of experiment: NVS_GPCR_rOpiate_NonSelective: NovaScreen (NVS) G Protein-Coupled Receptor Assay for rat Opioid Receptor, Non-selective Binding (AID 2283318). The gist of the method:
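Rat forebrain membranes, cell-free radioligand binding with filter-based scintillation counting, read 1.5 h after dosing. Primary screen in duplicate at 25 uM; actives retested in concentration series. Loss of signal versus DMSO baseline scored.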

Assay [7] deals with Sodium channel protein type 1 subunit alpha (Rattus norvegicus) (UniProt P04774). In words: NVS_IC_rNaCh_site2: NovaScreen (NVS) Ion Channel Assay for rat Sodium Channel, Site 2 (NaCh) (AID 2283322).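 Further: hit means loss of radioligand binding signal relative to DMSO so AC50 marks displacement.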 The gist of the method: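 Membranes: rat forebrain. Format: competitive radioligand displacement, filter separation, scintillation readout, 1 h exposure. Primary screen in duplicate at 25 uM; actives retested in concentration series.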

In assay [8] the target is Voltage-dependent N-type calcium channel subunit alpha-1B (Rattus norvegicus) (UniProt Q02294). As to the kind of experiment: NVS_IC_rCaChN: NovaScreen (NVS) Ion Channel Assay for rat Calcium Channel, Type N (CaChN) (AID 2283317).
Assay [9] is described as follows: NVS_IC_rCaDHPRCh_L: NovaScreen (NVS) Ion Channel Assay for rat Calcium Channel, Type L, Dihydropyridine Site (CaDHPRCh_L) (AID 2283320). The method, boiled down: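 Radioligand binding to dihydropyridine site on rat cortical membranes, filter-based scintillation counting, 1 h after dosing. Screened in duplicate at 25 uM; actives rerun in concentration-response up to 50 uM. Loss of signal versus DMSO baseline.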

In assay [10] the target is rat Glutamate, NMDA Agonist Site (GluNMDA), Grin1 (gene 24408) (UniProt P35439). In words: NVS_LGIC_rGluNMDA_Agonist: NovaScreen (NVS) Ligand-Gated Ion Channel Assay for rat Glutamate, NMDA Agonist Site (GluNMDA) (AID 2283327). The gist of the method: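 Rat forebrain membranes, radioligand binding in the agonist-site protocol; 1 h after dosing; filter-based scintillation counting. Single-concentration duplicate screen at 25 uM, then concentration-response up to 50 uM for actives; gain-of-signal vs DMSO.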

Assay [11] addresses rat Thyrotropin Releasing Hormone Receptor (TRH), Trhr (gene 25570) (UniProt Q01717). In words: NVS_GPCR_rTRH: NovaScreen (NVS) G Protein-Coupled Receptor Assay for rat Thyrotropin Releasing Hormone Receptor (TRH) (AID 2283329).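 Further: hit means lower bound tracer signal versus DMSO baseline.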 The method, boiled down: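 Competitive radioligand binding on rat forebrain membrane preparations, with filtration and scintillation readout after 4 h. Primary testing in duplicate at 25 uM; actives confirmed in concentration-response. DMSO defined baseline.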

The target in assay [12] is Glutamate receptor ionotropic, kainate 1 (Rattus norvegicus) (UniProt P22756). As to the kind of experiment: NVS_IC_rKAR: NovaScreen (NVS) Ion Channel Assay for rat Kainic Acid Receptors (KAR) (AID 2283334; active means hit-call score of the fitted dose curve at least 0.9, where 1 is the maximum; inactive means score below 0.9). The method, boiled down:
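Radioligand displacement binding using rat forebrain membranes, 1 h incubation, filter-based scintillation counting. Screened in duplicate at 25 uM, with actives retested in concentration-response up to 50 uM; fitted against DMSO.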

For assay [13], the target named is human Androgen Receptor (AR), AR (gene 367) (UniProt P10275). In words: NVS_NR_hAR: NovaScreen (NVS) Nuclear Receptor Binding Assay for human Androgen Receptor (AR) (AID 2283332). The gist of the method: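 LnCAP cell-free extract; radioligand displacement read by scintillation counting after 20 h. Primary screen single concentration 25 uM in duplicate, actives then run as concentration series; loss-of-signal fitted relative to DMSO baseline.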
Chain of human Androgen Receptor (AR), AR (gene 367) (P10275 whole entry, looked up): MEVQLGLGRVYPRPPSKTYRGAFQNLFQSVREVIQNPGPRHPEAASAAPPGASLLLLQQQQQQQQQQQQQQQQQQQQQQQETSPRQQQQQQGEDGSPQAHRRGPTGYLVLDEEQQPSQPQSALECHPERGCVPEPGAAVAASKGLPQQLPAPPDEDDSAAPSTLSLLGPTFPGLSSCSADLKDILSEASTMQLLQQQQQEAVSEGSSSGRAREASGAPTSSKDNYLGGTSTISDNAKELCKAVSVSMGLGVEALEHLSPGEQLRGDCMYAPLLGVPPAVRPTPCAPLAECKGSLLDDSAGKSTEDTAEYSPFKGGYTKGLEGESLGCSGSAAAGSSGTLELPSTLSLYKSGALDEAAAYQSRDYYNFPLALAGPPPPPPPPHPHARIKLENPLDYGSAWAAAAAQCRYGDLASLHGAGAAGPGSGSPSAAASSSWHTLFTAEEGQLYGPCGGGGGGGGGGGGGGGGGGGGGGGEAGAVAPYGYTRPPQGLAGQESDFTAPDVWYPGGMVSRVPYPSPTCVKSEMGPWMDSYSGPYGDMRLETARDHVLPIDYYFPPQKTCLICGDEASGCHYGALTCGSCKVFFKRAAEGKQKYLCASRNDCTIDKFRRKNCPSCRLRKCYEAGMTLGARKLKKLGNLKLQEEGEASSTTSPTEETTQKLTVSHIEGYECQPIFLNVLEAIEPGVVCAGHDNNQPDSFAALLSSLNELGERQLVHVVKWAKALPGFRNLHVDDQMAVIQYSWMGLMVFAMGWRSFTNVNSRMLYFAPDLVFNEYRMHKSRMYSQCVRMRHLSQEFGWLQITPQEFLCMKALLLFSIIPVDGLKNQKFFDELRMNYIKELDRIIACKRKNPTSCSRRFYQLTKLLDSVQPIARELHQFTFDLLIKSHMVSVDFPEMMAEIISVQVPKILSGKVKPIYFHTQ

Assay [14] has as its target Voltage-gated inwardly rectifying potassium channel KCNH2 (Homo sapiens) (UniProt Q12809). As to the kind of experiment: NVS_IC_hKhERGCh: NovaScreen (NVS) Ion Channel Assay for human Potassium Channel ERG (KhERGCh) (AID 2283333). The gist of the method: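 Cell-free radioligand competition binding on hERG protein extracted from CHO cells, read by filter-based scintillation counting 0.75 h after dosing. Primary screen at 25 uM in duplicate, actives followed in concentration series. Signal loss fitted versus DMSO.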

Assay [15] deals with Small conductance calcium-activated potassium channel protein 1 (Rattus norvegicus) (UniProt P70606). As to the kind of experiment: NVS_IC_rKCaCh: NovaScreen (NVS) Ion Channel Assay for rat Potassium Channel, Ca2+ Act., VI (KCaCh) (AID 2283336). The gist of the method:
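Radioligand binding to rat forebrain membranes, cell-free, read 1 hour after dosing by filter-based scintillation counting. Compounds first run in duplicate at 25 uM, actives then in concentration series; loss of signal vs DMSO indicates displacement.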

Chain of bovine Gamma-Aminobutyric Acid Type A Receptor BDZ, alpha 1 site (GABARa1), GABRA1 (gene 780973) (P08219 whole entry, looked up): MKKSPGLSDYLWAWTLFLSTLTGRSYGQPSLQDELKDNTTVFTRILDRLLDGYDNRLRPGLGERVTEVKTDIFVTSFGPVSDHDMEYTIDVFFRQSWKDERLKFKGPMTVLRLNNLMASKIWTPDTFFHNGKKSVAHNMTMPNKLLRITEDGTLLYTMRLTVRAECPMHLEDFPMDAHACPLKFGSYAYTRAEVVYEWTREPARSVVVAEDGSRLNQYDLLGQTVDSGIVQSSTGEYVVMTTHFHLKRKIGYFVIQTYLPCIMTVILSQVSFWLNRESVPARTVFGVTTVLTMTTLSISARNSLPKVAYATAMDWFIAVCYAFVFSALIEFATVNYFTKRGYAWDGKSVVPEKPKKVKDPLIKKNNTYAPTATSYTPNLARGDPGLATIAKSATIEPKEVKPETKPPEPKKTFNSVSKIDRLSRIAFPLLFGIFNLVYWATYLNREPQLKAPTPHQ
Chain of bovine Gamma-Aminobutyric Acid Type A Receptor Agonist (GABAR Agonist), GABRA1 (gene 780973) (P08219 whole entry, looked up): as above
Chain of human Peripheral-type Benzodiazepine Receptor (PBR), TSPO (gene 706) (P30536 whole entry, looked up): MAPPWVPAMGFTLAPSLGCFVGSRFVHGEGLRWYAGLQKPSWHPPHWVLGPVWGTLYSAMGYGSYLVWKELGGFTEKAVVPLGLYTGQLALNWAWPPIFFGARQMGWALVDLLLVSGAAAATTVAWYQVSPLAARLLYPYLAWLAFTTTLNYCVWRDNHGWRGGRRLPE
Chain of rat Peripheral-type Benzodiazepine Receptor (PBR), Tspo (gene 24230) (P16257 whole entry, looked up): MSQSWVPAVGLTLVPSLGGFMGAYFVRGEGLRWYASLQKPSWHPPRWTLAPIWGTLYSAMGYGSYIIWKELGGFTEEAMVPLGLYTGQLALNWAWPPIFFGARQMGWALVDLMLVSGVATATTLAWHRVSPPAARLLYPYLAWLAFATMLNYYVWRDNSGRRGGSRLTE
Chain of rat Thyrotropin Releasing Hormone Receptor (TRH), Trhr (gene 25570) (Q01717 whole entry, looked up): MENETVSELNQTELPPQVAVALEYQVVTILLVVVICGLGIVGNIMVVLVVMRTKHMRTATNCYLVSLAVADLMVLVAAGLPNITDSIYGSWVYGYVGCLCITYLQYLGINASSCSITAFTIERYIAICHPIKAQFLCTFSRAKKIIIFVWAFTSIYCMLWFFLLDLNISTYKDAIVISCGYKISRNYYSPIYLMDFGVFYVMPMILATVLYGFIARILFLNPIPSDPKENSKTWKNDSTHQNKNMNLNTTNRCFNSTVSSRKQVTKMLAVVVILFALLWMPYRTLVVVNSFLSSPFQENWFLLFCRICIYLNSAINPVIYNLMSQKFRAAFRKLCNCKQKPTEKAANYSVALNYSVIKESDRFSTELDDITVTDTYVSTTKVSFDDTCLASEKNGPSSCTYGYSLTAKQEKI
Chain of Glutamate receptor ionotropic, kainate 1 (Rattus norvegicus) (P22756 whole entry, looked up): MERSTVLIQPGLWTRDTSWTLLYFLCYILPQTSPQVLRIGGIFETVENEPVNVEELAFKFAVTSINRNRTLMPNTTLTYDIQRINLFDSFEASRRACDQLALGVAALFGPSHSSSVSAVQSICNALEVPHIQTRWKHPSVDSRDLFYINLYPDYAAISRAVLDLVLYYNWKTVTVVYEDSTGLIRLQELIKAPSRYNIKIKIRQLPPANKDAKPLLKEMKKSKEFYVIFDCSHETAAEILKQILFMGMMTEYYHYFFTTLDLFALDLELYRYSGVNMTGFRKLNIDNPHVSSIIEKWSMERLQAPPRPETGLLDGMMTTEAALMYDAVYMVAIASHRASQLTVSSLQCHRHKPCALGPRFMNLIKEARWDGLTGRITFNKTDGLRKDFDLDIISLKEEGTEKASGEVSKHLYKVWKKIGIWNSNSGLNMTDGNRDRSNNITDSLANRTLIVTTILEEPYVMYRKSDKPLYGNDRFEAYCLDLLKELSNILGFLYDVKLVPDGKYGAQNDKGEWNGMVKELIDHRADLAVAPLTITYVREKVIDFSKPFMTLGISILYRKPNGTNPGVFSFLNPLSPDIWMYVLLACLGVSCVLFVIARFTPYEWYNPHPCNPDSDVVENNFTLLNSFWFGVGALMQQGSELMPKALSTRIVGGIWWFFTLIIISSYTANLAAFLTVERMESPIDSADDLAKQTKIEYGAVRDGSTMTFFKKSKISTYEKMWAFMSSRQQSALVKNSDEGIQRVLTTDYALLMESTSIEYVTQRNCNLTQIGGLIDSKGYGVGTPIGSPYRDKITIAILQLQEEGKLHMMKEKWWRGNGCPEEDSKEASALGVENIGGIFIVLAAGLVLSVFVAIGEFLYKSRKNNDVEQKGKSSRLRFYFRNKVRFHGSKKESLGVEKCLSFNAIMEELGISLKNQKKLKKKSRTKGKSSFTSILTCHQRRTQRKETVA
Chain of rat Opioid Receptor, Non-selective Binding, Oprm1 (gene 25601) (P33535 whole entry, looked up): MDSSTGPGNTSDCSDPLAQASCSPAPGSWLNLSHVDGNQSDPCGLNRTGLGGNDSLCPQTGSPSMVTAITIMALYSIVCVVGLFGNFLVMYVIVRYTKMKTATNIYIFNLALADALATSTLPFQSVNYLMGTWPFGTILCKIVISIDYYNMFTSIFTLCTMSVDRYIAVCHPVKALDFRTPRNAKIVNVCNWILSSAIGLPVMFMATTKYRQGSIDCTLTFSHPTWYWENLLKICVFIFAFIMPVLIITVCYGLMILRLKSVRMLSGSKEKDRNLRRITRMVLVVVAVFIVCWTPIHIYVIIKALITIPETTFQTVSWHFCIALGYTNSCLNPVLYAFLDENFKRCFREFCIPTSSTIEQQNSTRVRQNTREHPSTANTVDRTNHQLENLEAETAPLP
Chain of Small conductance calcium-activated potassium channel protein 1 (Rattus norvegicus) (P70606 whole entry, looked up): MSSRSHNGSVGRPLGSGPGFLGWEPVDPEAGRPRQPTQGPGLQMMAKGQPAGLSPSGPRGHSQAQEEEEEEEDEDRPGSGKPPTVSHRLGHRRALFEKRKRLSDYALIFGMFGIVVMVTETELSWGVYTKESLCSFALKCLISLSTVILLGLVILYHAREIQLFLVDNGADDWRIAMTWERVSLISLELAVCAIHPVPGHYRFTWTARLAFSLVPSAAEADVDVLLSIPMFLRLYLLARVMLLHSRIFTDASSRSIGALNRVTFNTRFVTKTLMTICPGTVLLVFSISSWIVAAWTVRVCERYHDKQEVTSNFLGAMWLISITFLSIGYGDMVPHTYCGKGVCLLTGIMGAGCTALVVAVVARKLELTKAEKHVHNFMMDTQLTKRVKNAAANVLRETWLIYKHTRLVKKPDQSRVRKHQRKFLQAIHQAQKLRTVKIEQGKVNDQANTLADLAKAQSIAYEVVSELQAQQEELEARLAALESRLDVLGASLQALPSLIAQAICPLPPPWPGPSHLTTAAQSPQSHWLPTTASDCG
Chain of bovine Gamma-Aminobutyric Acid Type A Receptor BDZ, alpha 5 site (GABARa5), GABRA5 (gene 523515) (Q08E50 whole entry, looked up): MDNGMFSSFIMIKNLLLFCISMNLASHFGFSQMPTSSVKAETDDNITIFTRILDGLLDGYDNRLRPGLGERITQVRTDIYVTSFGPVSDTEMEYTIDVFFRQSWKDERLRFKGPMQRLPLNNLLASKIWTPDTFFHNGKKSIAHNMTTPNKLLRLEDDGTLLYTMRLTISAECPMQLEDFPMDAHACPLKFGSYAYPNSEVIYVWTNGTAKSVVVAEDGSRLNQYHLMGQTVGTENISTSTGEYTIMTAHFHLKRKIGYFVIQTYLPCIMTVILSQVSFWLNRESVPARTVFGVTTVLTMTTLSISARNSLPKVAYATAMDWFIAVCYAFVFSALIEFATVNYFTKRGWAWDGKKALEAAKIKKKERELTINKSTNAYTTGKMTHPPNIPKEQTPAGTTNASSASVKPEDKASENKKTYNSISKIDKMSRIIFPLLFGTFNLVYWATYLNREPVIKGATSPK

`[2H]C1([2H])[n+]2ccccc2-c2cccc[n+]2C1([2H])[2H]`: the compound was classed as inactive in [1] and in assay [2].

Turning to `COP(=S)(OC)Oc1ccc([N+](=O)[O-])cc1`, in [1], the compound was classed as inactive. The AC50 in [3] was 19.5 µM (active); in assay [4] it was 15.7 µM (active).

For the compound `O=C(NC(=O)c1c(F)cccc1F)Nc1ccc(OC(F)(F)C(F)OC(F)(F)F)c(Cl)c1` (centres undefined), the compound was called inactive in assay [5].

Consider `Oc1cc(Cl)ccc1Oc1ccc(Cl)cc1Cl`, for which the call in [6], in [7], in assay [3] and in [4] was inactive. For the same compound, the half-maximal activity concentration (AC50) in assay [4] was 5.64 µM (active) and 25.5 µM (active) and 9.13 µM (active).

In the case of `COP(=O)(OC)OC=C(Cl)Cl`, the outcome in assay [8] and in assay [3] was inactive.

On to `CC(C)(C)C(O)/C(=C\c1ccc(Cl)cc1Cl)n1cncn1` (centres undefined), for which the outcome in assay [8] and in [6] was inactive.

Consider `O=S(=O)(O)C(F)(F)C(F)(F)C(F)(F)C(F)(F)C(F)(F)C(F)(F)C(F)(F)C(F)(F)F`, for which the outcome in [9], in assay [7], in assay [10], in assay [4] and in assay [2] was inactive.

As for `CC(C)N(C(=O)COc1nnc(C(F)(F)F)s1)c1ccc(F)cc1`, the results for the AC50 in assay [1], in [3] and in [4] were 14.2 µM (active), 0.27 µM (active) and 0.0248 µM (active), respectively.

For the compound `N#Cc1c(Cl)c(Cl)c(Cl)c(C#N)c1Cl`, the outcome in assay [8] was inactive. In addition, the AC50 in assay [3] was 9.01 µM (active).

Take `ClC1C(Cl)C(Cl)C(Cl)C(Cl)C1Cl` (centres undefined): the call in assay [11] and in [12] was inactive.

As for `O=[N+]([O-])c1c(Cl)c(Cl)c(Cl)c(Cl)c1Cl`, in [11], the outcome was inactive.

Take `CCCN(CCC)c1c([N+](=O)[O-])cc(C(F)(F)F)cc1[N+](=O)[O-]`: the compound was called inactive in assay [13].

`CCOc1nc(NC)nc(NC(=O)NS(=O)(=O)c2ccccc2C(=O)OC)n1`: the compound was called inactive in assay [13].

Turning to `COc1cc(OC)nc(NC(=O)NS(=O)(=O)c2cc(NC=O)ccc2C(=O)N(C)C)n1`, the call in assay [14] was inactive.

In the case of `O=C(O)COc1ccc(Cl)cc1Cl`, the result in assay [12] was inactive.

For `N#CN`, the result in assay [15] was inactive.

With `O=[N+]([O-])/N=C1\NCCN1Cc1ccc(Cl)nc1`, in [2], the result was inactive.

The record behind these values is PubChem BioAssay (EPA / NIEHS).
